From PubChem BioAssay (Tox21)
A number with no mark means an inactive call. Entries that show only a call come without a potency. Calls of active or inactive are those of the source. Calls follow the shape of the dose curve; as a rule, active = well fitted activation curve with a large enough effect in the repeat runs; inconclusive = weak or mixed curves; inactive = flat fitted curve, though single readings scatter.

Target: KiSS-1 receptor (Homo sapiens) (UniProt Q969F8)
Assay: Human kisspeptin (KISS1R) small molecule agonists, calcium flux assay in KISS1R-HEK293 cells (AID 1920064)
Details: KISS1R-HEK293, calcium flux fluorescence, agonist; series mostly up to 76.8 µM; activation: at the top concentration
From the text: National Center for Advancing Translational Sciences [NCATS]
Division of Preclinical Innovation [DPI]
U.S. Environmental Protection Agency [EPA]
National Institutes of Environmental Health Sciences [NIEHS]
National Toxicology Program [NTP]
U.S. Food and Drug Administration [FDA]
Kisspeptin and its receptor KISS1R play key roles in mammalian reproduction due to their involvement in the onset of puberty and control of the hypothalamic-pituitary-gonadal axis such as regulates GnRH release from the hypothalamus. The kisspeptin/KISS1R system also plays a direct role in peripheral organs (including the ovary, testis, uterus, and placenta) and is implicated in reproductive diseases such as miscarriage and polycystic ovary syndrome (PCOS). Abnormal KISS1R activity is associated with abnormal puberty, infertility, endometriosis, and hormone-dependent tumors. The KISS1 receptor (KISS1R, also called GPR54), a G-protein-coupled receptor (GPCR), acts (through phospholipase C) to increase intracellular inositol trisphosphate and then release intracellular calcium stores. Cell-based KISS1R-HEK293 assay is using HEK293 cells that have been genetically engineered to express the human KISS1R, which activity can be measured by calcium signaling. A compound/drug can activate (agonist) KISS1R that can be monitored by levels of intracellular calcium.
KISS1R-HEK293 cells developed by Codex Corp contain human KISS1R gene, which was stably integrated into HEK 293 cells. The compound activation can be detected by fluorescence intensity via calcium flux assay. This cell line has been used to screen the Tox21 10K compound library to identify agonists of KISS1R.
KISS1R-Hek293 cells were dispensed at 1500 cells/4uL/well in 1536-well black wall/clear bottom plates using a multidrop dispenser. After the assay plates were incubated at a 37 C/5% CO2 incubator for 18 hours, 4 microL of Calcium Dye Solution was added to each well. The plates were incubated at 37 C for 1 hour. And then 23 nL of compounds dissolved in DMSO, positive controls, or DMSO only was transferred to the assay plate by a pin tool station. The fluorescence intensity in the plates was measured using FDSS 7000EX kinetic plate reader with a filter set of Ex/Em=480/540 for 3 min at 1 sec intervals. Each test compound was measured at 15 concentrations and in triplicates.

Chain of KiSS-1 receptor (Homo sapiens) (Q969F8 whole entry, looked up): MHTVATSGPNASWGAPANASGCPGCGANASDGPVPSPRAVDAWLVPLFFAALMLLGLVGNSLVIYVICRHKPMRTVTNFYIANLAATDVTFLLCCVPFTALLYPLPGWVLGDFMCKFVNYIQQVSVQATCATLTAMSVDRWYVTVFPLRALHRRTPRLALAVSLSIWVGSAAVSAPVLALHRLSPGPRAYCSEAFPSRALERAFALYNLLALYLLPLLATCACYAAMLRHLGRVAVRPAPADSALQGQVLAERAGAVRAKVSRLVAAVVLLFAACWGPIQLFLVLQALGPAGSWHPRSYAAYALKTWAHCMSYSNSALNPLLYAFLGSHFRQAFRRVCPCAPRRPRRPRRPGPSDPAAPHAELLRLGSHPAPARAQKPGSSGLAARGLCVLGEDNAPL

| SMILES | Potency | activation |
| --- | --- | --- |
| Nc1ccc(Cl)c(Cl)c1 | inactive | – |
| Nc1ccccc1C(=O)OCCc1ccccc1 | inactive | – |
| COC(=O)c1ccccc1N | inactive | – |
| CCCCC(CC)COC(=O)c1ccc(C(=O)OCC(CC)CCCC)c(C(=O)OCC(CC)CCCC)c1 (stereo not given) | inactive | – |
| COS(=O)(=O)OC | inactive | – |
| COP(=S)(OC)Oc1ccc(S(=O)(=O)N(C)C)cc1 | inactive | – |
| CCOC(=O)c1cncn1C(C)c1ccccc1 (stereo not given) | – | 8.4% [at 35.3 µM] |
| O=S(=O)(Oc1ccc(Cl)cc1)c1ccc(Cl)cc1 | inactive | – |
| CS(=O)(=O)NC(=O)c1cc(Oc2ccc(C(F)(F)F)cc2Cl)ccc1[N+](=O)[O-] | inactive | – |
| O=C(O)c1nn(Cc2ccc(Cl)cc2Cl)c2ccccc12 | inactive | – |
| CNC(C)(C)Cc1ccccc1 | – | 3.79% [at 35.3 µM] |
| COP(=O)(NC(C)=O)SC (stereo not given) | inactive | – |
| CCCC(C)(COC(N)=O)COC(N)=O | – | 5.61% |
| Clc1ccc(C(c2ccc(Cl)cc2)C(Cl)Cl)cc1 | inactive | – |
| COP(=S)(OC)Oc1ccc(Sc2ccc(OP(=S)(OC)OC)cc2)cc1 | inactive | – |
| CCc1cnc(C2=NC(C)(C(C)C)C(=O)N2)c(C(=O)O)c1 (stereo not given) | inactive | – |
| Clc1nc(Cl)nc(Nc2ccccc2Cl)n1 | – | 0.172% |
| O=C(O)C(F)(F)C(F)(F)C(F)(F)C(F)(F)C(F)(F)C(F)(F)C(F)(F)C(F)(F)C(F)(F)C(F)(F)F | – | -3.61% |
| ClC(Cl)(Cl)c1ccccc1 | inactive | – |
| COP(=O)(CCC(=O)NCO)OC | – | -1.98% |

| SMILES | Potency | activation |
| --- | --- | --- |
| CC(Cl)Cl | – | 1.05% |
| CC(Cl)CCl (stereo not given) | – | -0.0812% |
| O=C(Cl)OCCOCCOC(=O)Cl | – | -1.09% |
| CCC(=O)Nc1ccc(Cl)c(Cl)c1 | inactive | – |
| c1ccc(CN2CCNCC2)cc1 | – | 0.862% [at 200 µM] |
| NC(=O)OCCCc1ccccc1 | – | -1.62% [at 35.3 µM] |
| CCC(=O)C(CC(C)N(C)C)(c1ccccc1)c1ccccc1 (stereo not given) | inactive | – |
| O=[N+]([O-])c1ccccc1-c1ccccc1 | – | -2.91% |
| COC(=O)Cc1ccccc1 | – | -0.295% |
| OCC(Cl)CCl (stereo not given) | – | -1.41% |
| CCOP(=S)(OCC)SCn1c(=O)oc2cc(Cl)ccc21 | inactive | – |
| CC(C)(Cl)Cl | inactive | – |
| CCNc1nc(NCC)nc(SC)n1 | – | 0.93% |
| CCC1(CC)C(=O)C=CNC1=O | – | 6.41% [at 35.3 µM] |
| CC(C)(C)OOC(C)(C)CCC(C)(C)OOC(C)(C)C | – | 4.95% |
| C/C(=N\NC(=O)Nc1cc(F)cc(F)c1)c1ncccc1C(=O)O | inactive | – |
| CC(C)(C)C(=O)Cl | – | 4.06% |
| CN(C)[C@@H]1C(=O)C(C(N)=O)=C(O)[C@@]2(O)C(=O)C3=C(O)c4c(O)cccc4[C@@](C)(O)[C@H]3[C@H](O)[C@@H]12 | inactive | – |
| COP(=S)(OC)Oc1ccc(SC)c(C)c1 | inactive | – |
| O=C(Cl)CCl | – | -3.77% |
